# Measured values published in PubChem BioAssay AID624396 (The Scripps Research Institute Molecular Screening Center, 2012).
# Activity calls are given as the source filed them.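 How the source made its calls: active means over 15% of cells apoptotic at 25 µM, or half-maximal dose of 10 µM or lower; inactive means the rest.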
# Test system: DHL-10
# Assay: apoptosis induction in cancer cell lines, late-stage follow-up, mechanism study for MCL1-BIM inhibitor project, imaging, DAPI staining, cell line panel, probe (AID 624396)
# Details: DAPI nuclear morphology
compound,measurement,value
CCN1CCN(C(c2ccc(C(F)(F)F)cc2)c2ccc3cccnc3c2O)CC1 (stereo unspecified),outcome,inactive
